Laboratory results: PubChem BioAssay (NCI)
Where “and” joins values, the source holds several entries; their conditions need not be identical. Equal entries are not always repeated. Compounds without any hit were thinned out: in the full panel of roughly 83,000, 20% have a hit.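 Assay: single dose, 48 h. Readout: percent growth (0 = no net growth; negative = cell death). Active: <10.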 Calls of active or inactive are those of the source.

The molecules below were run on SW-620 colon (assay: NCI-60 one-dose screen, 48 h (100 = growth as untreated, 0 = no growth, -100 = all killed)). Settings: 10 µM.
Method: Growth inhibition of the SW-620 human tumor cell line is measured as a screen for anti-cancer activity. Cells are grown in 96 well plates and exposed to the test compound for 48 hours. Compounds are tested at a single concentration, which is 10^-5 M for most compounds. The reported endpoint is percent growth (GI% or GIPRCNT), where numbers from 0 - 100% represent growth inhibition, and numbers from -100% - 0 represent cell death. For example, a value of 40 represents 60% growth inhibition. A value of 0 means no net growth occurred over the course of the experiment. A value of -40 indicates 40% of cells at the beginning of the experiment died by the end of the experiment. A value of -100 means all cells are dead at the end of the experiment.
NCI-60 Human Tumor Cell Lines Screen was performed using the standard one-dose NCI protocol, which is described in more detail at https://dtp.cancer.gov/discovery_development/nci-60/default.htm.
Compounds with GIPRCNT values below 10 were considered active. Activity score was based on GIPRCNT using the following formula: […]
Score is 0 for GIPRCNT values of 100 or above, 50 for GIPRCNT values of 0, and 100 for GIPRCNT values of -100.

SMILES | growth
CC#C[C@]1(O)CC[C@H]2[C@@H]3CCC4=CC(=O)CCC4=C3[C@@H](c3ccc4c(c3)OCO4)C[C@@]21C | 84.7% (inactive)
Cc1[nH]c(-c2nc3ccccc3[nH]2)c(C)c1C(=O)NC(C)C1CCCCC1 (stereo not given) | 92.9% (inactive)

Same assay, conditions: 10 µM unless noted

SMILES | growth
CN(C)CCC(=O)c1ccc(Cl)cc1 | 103% (inactive) and 108% (inactive)
CC1=C[C@H]2c3c(c(O)c(O)c4oc5cc(O)cc(O)c5c(=O)c34)[C@H](c3cc(O)c(O)c4oc5cc(O)cc(O)c5c(=O)c34)[C@H]2C(C)(C)C1 | -37.8% (active) and -80.9% (active)
COc1cc(Nc2nc3ccccc3nc2NS(=O)(=O)c2ccc(NC(=O)c3ccc(C)c(OC)c3)cc2)cc(OC)c1 | 52% (inactive) and 28.1% (inactive)
CC(C)Cc1ccc(C(C)C(=O)NCc2ccc(Cn3c(=O)sn(CCCCl)c3=O)cc2)cc1 (stereo not given) | 87.3% (inactive) and -72.3% (active)
Cc1cc(=O)[nH]c(O)c1C#N | 102% (inactive) and 106% (inactive)
Nc1ccc(N=Nc2ccc(S(=O)(=O)O)cc2)cc1S(=O)(=O)O | 115% (inactive) and 97.8% (inactive)
O[C@H](c1cc(C(F)(F)F)nc2c(C(F)(F)F)cccc12)[C@@H]1CCCCN1 | 71% (inactive) and 74.1% (inactive)
O=C1C2=C(C(=O)c3ccccc31)C(O)(S(=O)(=O)O)C(O)(S(=O)(=O)O)C1N=CC=CC21 (stereo not given) | 32.5% (inactive) and 21.5% (inactive)
Cc1cc(-c2ccc(NS(=O)(=O)c3ccccc3)c(C)c2)ccc1NS(=O)(=O)c1ccccc1 | 92.2% (inactive) and 108% (inactive)
CN(Cc1ccccc1)Cc1ccccc1 | 112% (inactive)
CCOc1ccc2cc(-c3nn(CC4CCN(C)CC4)c4ncnc(N)c34)ccc2c1 | 91% (inactive) and 65.6% (inactive)
Cc1nn(-c2ccc(Cl)cc2)c2ncnc(N/N=C/c3ccccc3O)c12 | 35.1% (inactive) and 31.5% (inactive)
CCN(CC)CCC(CNc1c2ccc([N+](=O)[O-])cc2nc2cc(OC)c(OC)cc12)c1ccccc1 (stereo not given) | 6.7% (active)
Nc1ncnc2c1ncn2C1CC(O)C(CO)O1 (stereo not given) | 115% (inactive) and 105% (inactive)
CN(C)c1ccc(/C=C(\C#N)c2ccccc2)cc1 | 18.1% (inactive) and 33.3% (inactive) and 21.8% (inactive)
Cc1ccc(S(=O)(=O)Nc2nc3ccccc3nc2Nc2ccc3nsnc3c2)cc1 | 77.5% (inactive) and 61% (inactive)
CC1CCCC(=O)O1 (stereo not given) | 105% (inactive) and 104% (inactive)
O=C(Nc1cccc(-n2ccc3c(NC(=O)c4ccccc4)nccc32)c1)c1ccc(Cl)c(C(F)(F)F)c1 | -73.8% (active) and 48.8% (inactive)

SMILES | growth
CNc1ccc2nc3ccc(=[N+](C)C)cc-3sc2c1 | 0.782% (active) and 2.58% (active)
Cc1nnc(NC/C=C/c2ccccc2)s1 | 113% (inactive) and 105% (inactive)
CCOC(=O)C(CNc1ccccc1)C(=O)OCC | 104% (inactive)
Cc1ccc2nc3c(nc2c1)-c1cccc2cccc-3c12 | 71.1% (inactive)
Cc1nn(-c2ccccc2)nc1C(=O)Nc1ccccc1C(=O)NCC1CC1 | 104% (inactive) and 68.7% (inactive)
COc1cc2c(Nc3ccc(Cl)c(Cl)c3F)ncnc2cc1OCC1C[C@@H]2CN(C)C[C@@H]2C1 (stereo not given in full) | -76.6% (active) and 6.96% (active)
Cc1c(Cl)cccc1NCN1C(=O)c2ccccc2C1=O | 110% (inactive)
O=C(Nc1ccc(Br)cc1)c1cc(Br)ccc1O | 12.4% (inactive) and 4.33% (active)
O=S(=O)(Nc1ccccc1)C1CCCCC1 | 106% (inactive) and 107% (inactive)
CNC(=O)c1cccnc1 | 106% (inactive)
CCCCCCCCCCCCCCCc1cc(O)ccc1N | 114% (inactive) and 108% (inactive)
O=C1OC(Oc2ccc(Br)cc2)(c2ccccc2)c2ccccc21 (stereo not given) | 78.6% (inactive) and 66.5% (inactive)
NC(=S)NS(=O)(=O)c1ccc(N)cc1 | 110% (inactive)
CNc1cc(-c2cccc(OC(F)(F)F)c2)nc2ccc(N3CCCC3)cc12 | 5.95% (active) and -18.2% (active) and 0.371% (active)
COc1ccccc1/C=N\N=C(N/N=C/c1ccccc1OC)N/N=C/c1ccccc1OC | 60.8% (inactive) and 20.1% (inactive)
N#CC(C#N)=C/C=C/c1cccc([N+](=O)[O-])c1 | 2.75% (active) and -71.6% (active)
NC(=S)NN=C1CCC(C2CCCCC2)CC1 (stereo not given) | 84.6% (inactive) and 88.6% (inactive)
CCN(CC)C(=S)SSC(=S)N(CC)CC | 77.2% (inactive) and 109% (inactive)

Same assay, conditions: 100 µM

SMILES | growth
CC#C[C@]1(O)CC[C@H]2[C@@H]3CCC4=CC(=O)CCC4=C3[C@@H](c3ccc4c(c3)OCO4)C[C@@]21C | 4.2% (active)
Cc1[nH]c(-c2nc3ccccc3[nH]2)c(C)c1C(=O)NC(C)C1CCCCC1 (stereo not given) | -68.8% (active)
